ALDH1A1 inh: qHTS Assay for Inhibitors of Aldehyde Dehydrogenase 1 (ALDH1A1); Aldehyde dehydrogenase 1A1 (Homo sapiens), P00352; Purified ALDH1A1, NADH fluorescence, propionaldehyde substrate; Potency, µM (doses to about 75.3 µM), for inactives: top-dose activity, negative = inhibition, hits mostly inhibitors; 220,000 compounds, 7.3% hits; AID 1030, 2008; active means well fitted inhibition curve with a large enough effect, not every such curve was filed as active; inconclusive means small, poorly fitted or top-dose-only effect, or another doubt; inactive means no such curve, though single readings can be large or run the other way;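 further: potency means the concentration at half of the fitted maximal effect; plate controls were no enzyme wells and a reference inhibitor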
IMPase Li inh: qHTS Assay for Identifying the Cell-Membrane Permeable IMPase Inhibitors: Potentiation with Lithium; CHO-M1 cells, IP1 TR-FRET (IP-One), carbachol + lithium; Potency, µM (doses to about 59.4 µM), for the others: at the highest dose activity, negative = IMPase inhibition, actives largely listed as inhibitors; 210,000 compounds, 0.35% hits; AID 1457, 2008;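 further: IP1 builds up when IMPase is blocked and the TR-FRET signal falls; potency means the concentration at half of the fitted maximal effect; plate controls were basal vehicle for no effect and high inhibitor control for full effect; nearly all actives have a fitted effect of over 50% in size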
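CHO cells stably expressing M1 receptor (2000/well) were cultured 16–30 h, then exposed to compounds with a small lithium addition for 30 min at 37C. IP1 was measured by TR-FRET competition; AC50 from Hill fits.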
PNC inhibitor: High Content Assay for Compounds that inhibit the Assembly of the Perinucleolar Compartment; 140,000 compounds, 3.1% hits; AID 2417, 2010; PC3M PTB-GFP, PNC prevalence imaging, 16 h; active compounds read low; activity change (PNC), negative = inhibition, % at 10 µM;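 active means readout at or below -70, meaning at least 70% loss of cells showing the perinucleolar compartment, a nuclear body marking cancer cells; inconclusive means readout between -30 and a set limit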;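 further: plate controls were DMSO wells for no effect and camptothecin positive control wells for full effect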
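PC3M cells stably expressing PTB-GFP, 750–1000 cells/well, treated 16 h at 37 °C with compound (23 nl of library stock), in duplicate. After paraformaldehyde fixation and Hoechst stain, imaged at 20x; PNC prevalence scored by image analysis.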
ALOX12 inhib: qHTS Assay for Inhibitors of 12-hLO (12-human lipoxygenase). 150,000 compounds, 0.12% hits. Polyunsaturated fatty acid lipoxygenase ALOX12 (Homo sapiens), P18054. Potency, µM (top dose mostly 57.1 µM), inactives show at the top dose activity change, negative = inhibition, most hits filed as inhibitors. purified 12-hLO, xylenol orange hydroperoxide absorbance. AID 1452, 2008; further: potency means the concentration at half of the fitted maximal effect; nearly all actives have a fitted effect of over 55% in size
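Hydroperoxide output read as Fe(III)-xylenol orange absorbance, 573-to-405 nm ratio, after 30 min reaction with 40 uM arachidonic acid. Enzyme: 150 nM purified human 12hLO, 15 min compound preincubation; 25 mM Hepes pH 7.0, room temperature.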
HPGD inh: qHTS Assay for Inhibitors of HPGD (15-Hydroxyprostaglandin Dehydrogenase); 15-hydroxyprostaglandin dehydrogenase [NAD(+)] (Homo sapiens), P15428; purified HPGD, NADH fluorescence kinetic, PGE2 substrate; Potency, µM, inactives show top-dose activity change, negative = inhibition, hits mostly inhibitors; 150,000 compounds, 4.3% hits; AID 894, 2007; active means well fitted inhibition curve with a large enough effect, not every such curve was filed as active; inconclusive means small, poorly fitted or top-dose-only effect, or another doubt; inactive means no such curve, though single readings can be large or run the other way; further: potency means the concentration at half of the fitted maximal effect
Target sequence (P15428 whole entry, looked up): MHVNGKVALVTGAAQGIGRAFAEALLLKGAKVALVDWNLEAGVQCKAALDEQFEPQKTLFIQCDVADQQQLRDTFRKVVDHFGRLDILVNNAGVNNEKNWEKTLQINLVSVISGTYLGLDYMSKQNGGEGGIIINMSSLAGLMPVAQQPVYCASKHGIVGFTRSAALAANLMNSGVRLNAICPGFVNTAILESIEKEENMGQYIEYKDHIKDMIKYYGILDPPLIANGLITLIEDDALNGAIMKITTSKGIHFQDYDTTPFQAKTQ
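NADH formation kinetics: reaction with 30 uM PGE2 and 1 mM NAD+ (final), 20 nM enzyme, Tris-HCl pH 8 with Tween 20, after 15 min compound preincubation at room temperature. Fluorescence change, last versus first of five reads.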
IMPase cell inh: qHTS Assay for Identifying the Cell-Membrane Permeable IMPase Inhibitors; AID 901, 2007; 120,000 tested, under 10 active; inhibition (IP1 accumulation), % at 46.1 µM; CHO-M1 cells, IP1 accumulation, HTRF TR-FRET ratio; active means well fitted curve in the direction sought with a large enough effect in the signal ratio, not every such curve was filed as active; inconclusive means small, poorly fitted or top-dose-only effect, or a change in a side signal; inactive means no such curve, though single readings can be large or run the other way; the % refers to the signal ratio;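 further: cells stimulated with carbachol in lithium chloride buffer; plate controls were DMSO basal wells for no effect and reference inhibitor wells for full effect; higher means more IMPase inhibition seen as more IP1 and lower FRET ratio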
Target sequence (P97697 whole entry, looked up): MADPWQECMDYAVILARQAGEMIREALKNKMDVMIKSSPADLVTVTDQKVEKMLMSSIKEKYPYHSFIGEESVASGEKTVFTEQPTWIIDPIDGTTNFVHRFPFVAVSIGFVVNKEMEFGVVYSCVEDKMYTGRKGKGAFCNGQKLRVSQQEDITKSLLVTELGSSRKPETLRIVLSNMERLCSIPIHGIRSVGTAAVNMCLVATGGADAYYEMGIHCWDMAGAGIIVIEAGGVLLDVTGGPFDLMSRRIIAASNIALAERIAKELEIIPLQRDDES
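Cellular IMPase inhibition is scored as a rise in cytosolic IP1, detected by competitive TR-FRET between d2-labelled IP1 and a europium anti-IP1 antibody. M1-expressing CHO cells were stimulated with carbachol for 30 min at 37C, with lithium (50 mM LiCl) present in the buffer.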
Numbers without * were called inactive; ? = inconclusive; . = not tested or not shown; ! = a repeat was not active; [ ] = another dose, or the depositor's remark. An excerpt weighted towards active compounds, which were near 11% of everything screened. Unless noted, the call rests on the fitted dose curve; in most records, active means well fitted curve in the direction sought with a large enough effect; inconclusive means small, poorly fitted or top-dose-only effect, or another doubt; inactive means no such curve, though single readings can be large; an effect the other way counts as inactive or inconclusive. Unless noted, on the % scale 0 is the no-effect control and ±100 the full control effect.

SMILES | ALDH1A1 inh | IMPase Li inh | PNC inhibitor | ALOX12 inhib | HPGD inh | IMPase cell inh
Nc1nc2c(nc(Br)n2[C@@H]2O[C@H]3COP(=O)(O)O[C@@H]3[C@H]2O)c(=O)[nH]1 | . | . | . | -3% | . | 4
CCSC1=C(C#N)C(c2ccccc2Cl)C(C(=O)c2cccs2)C(O)(C(F)(F)F)N1 (stereo not drawn) | 11µM* | 45%[38.3 µM] | -7 | -13% | -14% | -5[1.84 µM]
FC(F)Sc1ccc(NC(=S)NC2CCCC2)cc1 | 7% | 19% | . | . | . | .
CC(=O)N1CCC(=NNc2ncc(C(F)(F)F)cc2Cl)CC1 | 16µM* | 4% | . | . | . | .
COC(=O)N1CCC2(CCCN(C(=O)Nc3cccc(C#N)c3)C2)CC1 | -8% | 10% | . | 11% | -27% | .
O=C(Nc1ccc2c(c1)nc1n2CCSC1)c1ccccc1 | 22µM* | 12%[38.3 µM] | ? | 7% | -7% | -10
C[C@H](CCC(=O)O)[C@H]1CC[C@H]2[C@H]3C(C[C@H](O)[C@]12C)[C@@]1(C)CC[C@@H](O)C[C@H]1C[C@H]3O (stereo partly drawn) | 8% | 0% | . | 1% | -3% | -1
CC(=O)Nc1nonc1-c1nc2ccccc2n1CC1CC1 | ? | 8%[38.3 µM] | -94* | -3% | -21% | 1
N#C/C(=C\c1ccc(N2CCOCC2)o1)C(=O)Nc1ccc(O)cc1 | 20µM* | 9% | . | . | . | .
Cn1c2ccccc2c2nnc(SCc3nnc(-c4ccccc4)o3)nc21 | 4% | 2% | . | . | . | .
Cc1oc(-c2ccccc2Cl)nc1CSc1nc2c(c(=O)[nH]1)CCC2 | -8% | -1% | 19 | -3% | 2.8µM* | .
COc1cccc(N2CCN(CC(=O)C34CC5CC(CC(C5)C3)C4)CC2)c1 | 16µM* | 2%[38.3 µM] | ? | -2% | -8% | 5
Cc1ccc(S(=O)(=O)N(CC(=O)N2CCN(c3ccccc3F)CC2)C2CCCCC2)cc1 | ? | 26%[38.3 µM] | 35 | -10% | -7% | 11
O=[N+]([O-])c1ccc(NC(=S)NCCc2ccccc2)cc1 | ? | 12% | -23 | -3% | -10% | .
O=C1C2C=CC=CC2=NC(=S)N1CCN1CCC(=C(c2ccc(F)cc2)c2ccc(F)cc2)CC1 (stereo not drawn) | -5% | 11% | . | . | -23% | .
CCc1ccc(/C=C(/C#N)C(N)=S)s1 | ? | 9% | . | . | . | .
CCNc1ncc2nc(-c3ccc(Cl)cc3)c(=O)n(-c3ccccc3)c2n1 | -7% | -17% | . | 0% | ? | .
CCOC(=O)c1ccc(NC(=O)c2c(-c3c(F)cccc3Cl)noc2C)cc1 | . | . | . | . | . | 2
CS(=O)(=O)N(CC(=O)NCCSCc1c(F)cccc1Cl)c1ccc2c(c1)OCO2 | 2.5µM* | 33%[38.3 µM] | -24 | -12% | -13% | 2
O=C(Cc1ccc(Cl)cc1)Nc1ccccc1Sc1ccccc1 | -12% | 8% | 55 | 0% | -15% | .
Cc1noc(C)c1C(=O)Nc1sc2c(c1C(N)=O)CCC2 | ? | 7%[38.3 µM] | -23 | -3% | ? | -3
Cc1ccc(S(=O)(=O)Nc2ccc(C(=O)OCC(=O)N(CCC#N)c3ccccc3)cc2)cc1C | -14% | 2% | -87* | -1% | -5% | .
Cc1ccsc1C1C2=C(CC(C)(C)CC2=O)Nc2ncnn21 (stereo not drawn) | 11µM* | 22%[38.3 µM] | 5 | -6% | ? | -1
C/C=C\C[C@H](C)[C@H](O)[C@H]1C(=O)N[C@@H](CC)C(=O)N(C)CC(=O)N(C)[C@@H](CC(C)C)C(=O)N[C@@H](C(C)C)C(=O)N(C)[C@@H](CC(C)C)C(=O)N[C@@H](C)C(=O)N[C@@H](C)C(=O)N(C)[C@@H](CC(C)C)C(=O)N(C)[C@@H](CC(C)C)C(=O)N(C)[C@@H](C(C)C)C(=O)N1C | 13%[20.9 µM] | 8% | . | 5%[25.6 µM] | -12% | -5[20.6 µM]
Cn1ncc(Br)c1C(=O)N/N=C/c1ccc(OS(=O)(=O)c2ccccc2)cc1 | 25µM* | 7% | -80* | -1% | -8% | ?
SMILES | ALDH1A1 inh | IMPase Li inh | PNC inhibitor | ALOX12 inhib | HPGD inh | IMPase cell inh
CCOc1ccc(NC(=O)Cc2ccccc2)cc1 | 2% | -12% | 21 | 0% | 13µM* | .
CCCC(=O)Nc1ccc(Sc2ccc([N+](=O)[O-])cc2)cc1 | -15% | 62%[38.3 µM] | 13 | -5% | 18µM* | 9[1.84 µM]
COc1cccc(C2/C(=C(\O)c3ccc(OC)c(OC)c3)C(=O)C(=O)N2c2cc(C)on2)c1 (stereo not drawn) | 5% | 10µM* | -24 | 8% | -12% | ?
COc1ccc(S(=O)(=O)N(CC(=O)NC(C)c2ccccc2)c2ccc(C)cc2)cc1OC (stereo not drawn) | . | . | . | . | . | -5
O=C(Nc1ccncc1)c1cccc(F)c1 | 6% | 1%[38.3 µM] | 43 | 4% | 1% | 0
CCOc1ccccc1C1CC(c2ccc(Br)cc2)Nc2nc(N)nn21 (stereo not drawn) | 33% | 17% | -114* | -11% | ? | 5
CCOc1ccc(-n2nc(C(=O)NCCOC)c3ccccc3c2=O)cc1 | 13% | 23%[38.3 µM] | 4 | 1% | -1% | 0
COc1ccc(-n2cc(CN(C)C(C)c3ccncn3)c(-c3cccc(F)c3)n2)cc1 (stereo not drawn) | 25µM* | 16% | . | . | . | .
CCNC(=S)N/N=C1\CCCCc2ccccc21 | ? | 7% | 7 | -9% | -24% | .
Cc1cccc(NCC(=O)NNC(=S)Nc2ccccc2)c1 | 14µM* | 2% | . | . | . | .
COc1ccc(-c2cc(OC)c3ccccc3n2)cc1 | ? | 6% | ? | 1% | ? | .
Cc1cc2cc3c(cc2nc1SCC(=O)Nc1nc(C)c(C)s1)OCO3 | ? | 8.9µM* | ? | 2% | -20% | ?
O=C(Nc1ccc(NC(=O)C2CCCCC2)nc1)c1ccccn1 | ? | 9% | . | . | . | .
C/C(=N\NC(=O)c1ccccc1)c1ccc(N2CCCCC2)cc1 | -8% | 2% | ? | 2% | -4% | .
CC(=NCc1cccc(Cl)c1)c1nc(-c2ccco2)oc1O | 18µM* | 10% | 32 | -2% | -15% | .
CCSC1=C(C#N)C(c2ccccc2Cl)CC(=O)N1 (stereo not drawn) | ? | 4%[38.3 µM] | -10 | -2% | -8% | -1
CCN(CC)c1ccc(N=Cc2ccc([N+](=O)[O-])o2)cc1 | ? | 19% | ? | -13% | -11% | .
CC1(C)Cc2ccccc2-c2nc3n(c(=O)c21)CCS3 | -11% | 7% | . | . | . | .

Compound activity deposited in PubChem BioAssay by National Center for Advancing Translational Sciences (NCATS).
